In PubChem BioAssay (Tox21):
Records with an inconclusive call do not appear. The source made the active and inactive calls. Unless noted, calls follow the shape of the dose curve; as a rule, active = well fitted curve in the direction sought with a large enough effect in the repeat runs; inconclusive = weak or mixed curves; inactive = no such curve, though single readings can be large; an effect the other way counts as inactive or inconclusive.

Key:
[1] = qHTS assay to identify aromatase inhibitors - cell viability counter screen (AID 743084);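 also: cells stimulated with testosterone during compound exposure; nearly all actives have a fitted effect of over 55% in size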
[2] = target: Aryl hydrocarbon receptor (Homo sapiens) (UniProt P35869); assay: qHTS assay to identify small molecule that activate the aryl hydrocarbon receptor (AhR) signaling pathway (AID 743085);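 also: HG2L7.5c1 human HepG2 liver cells with stably integrated DRE-driven firefly reporter; series mostly up to about 70 µM; nearly all actives have a fitted effect of over 15% in size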
Sequence of Aryl hydrocarbon receptor (Homo sapiens) (P35869 whole entry, looked up): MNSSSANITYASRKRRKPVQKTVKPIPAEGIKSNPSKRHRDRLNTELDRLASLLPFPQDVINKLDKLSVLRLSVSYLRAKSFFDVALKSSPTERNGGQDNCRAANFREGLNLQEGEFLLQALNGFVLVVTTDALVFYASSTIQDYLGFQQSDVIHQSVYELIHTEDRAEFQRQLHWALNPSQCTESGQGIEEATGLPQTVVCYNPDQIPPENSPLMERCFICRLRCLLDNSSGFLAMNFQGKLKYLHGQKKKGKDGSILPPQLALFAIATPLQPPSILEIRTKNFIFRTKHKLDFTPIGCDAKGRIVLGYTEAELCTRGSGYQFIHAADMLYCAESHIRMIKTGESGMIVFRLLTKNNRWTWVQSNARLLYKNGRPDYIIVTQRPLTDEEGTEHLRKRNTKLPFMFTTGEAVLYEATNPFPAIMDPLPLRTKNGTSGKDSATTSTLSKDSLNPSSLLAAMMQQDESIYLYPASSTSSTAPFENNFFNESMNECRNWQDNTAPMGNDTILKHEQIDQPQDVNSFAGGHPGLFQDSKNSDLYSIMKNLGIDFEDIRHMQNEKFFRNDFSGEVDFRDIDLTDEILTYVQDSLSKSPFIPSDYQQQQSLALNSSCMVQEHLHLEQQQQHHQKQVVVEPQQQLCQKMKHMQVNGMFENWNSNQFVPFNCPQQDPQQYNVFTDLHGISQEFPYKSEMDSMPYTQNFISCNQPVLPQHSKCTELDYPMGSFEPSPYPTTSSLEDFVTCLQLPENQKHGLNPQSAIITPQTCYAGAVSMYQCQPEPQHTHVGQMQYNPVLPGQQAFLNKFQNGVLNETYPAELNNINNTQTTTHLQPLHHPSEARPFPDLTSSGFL
Procedure, shortened: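 24 h compound exposure, 37C, HepG2-derived HG2L7.5c1 cells with DRE-responsive luciferase. Readouts: fluorescence viability, then luminescence at room temperature after 30 min.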

[3] = qHTS assay to identify small molecule that activate the aryl hydrocarbon receptor (AhR) signaling pathway - cell viability counter screen (AID 743086);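 also: HepG2 liver cells carrying the AhR DRE luciferase reporter; series mostly up to about 70 µM; nearly all actives have a fitted effect of over 45% in size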
Procedure, shortened: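 HepG2-AhR-luc (HG2L7.5c1) cells, 4000/well, treated 24 h at 37 C with compound; viability measured as CellTiter-Fluor fluorescence after 30 min in the same wells as the luciferase read.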

[4] = qHTS assay to identify small molecule antagonists of the peroxisome proliferator-activated receptor gamma (PPARg) signaling pathway - cell viability counter screen (AID 743194); also: nearly all actives have a fitted effect of over 55% in size
Procedure, shortened: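 Cytotoxicity counter screen in PPARg-bla HEK293H cells, same wells as reporter assay. Compounds plus 50 nM rosiglitazone (final) for 17 h at 37 C, then viability read by CellTiter-Glo luminescence.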

[5] = qHTS assay for small molecule agonists of the antioxidant response element (ARE) signaling pathway (AID 743202; active = well fitted activation curve with a large enough effect in the signal ratio in the repeat runs, not every such curve was filed as active; the % refers to the signal ratio)
Procedure, shortened: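 HepG2 ARE-bla cells; 16 h treatment at 37 C; FRET-based beta-lactamase fluorescence read after 2 h substrate incubation at room temperature.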

[6] = qHTS assay for small molecule activators of the heat shock response signaling pathway - cell viability counter screen (AID 743209); also: nearly all actives have a fitted effect of over 50% in size
Procedure, shortened: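 Cytotoxicity counter screen run in the same wells as the heat-shock bla reporter assay: HeLa HSE-bla cells, 5 h compound exposure at 37 C, viability read by CellTiter-Glo luminescence.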

[7] = qHTS assay for small molecule activators of the heat shock response signaling pathway (AID 743210; active = well fitted activation curve with a large enough effect in the signal ratio in the repeat runs, with a control signal flat, not every such curve was filed as active; the % refers to the signal ratio;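 also: HeLa cells with beta-lactamase reporter driven by heat shock elements; series mostly up to about 63 µM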)
Procedure, shortened: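 Following overnight attachment, HSE-bla HeLa cells received test compounds for 5 h at 37 C; beta-lactamase activity was then detected via FRET substrate fluorescence.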

[8] = qHTS assay to identify small molecule agonists of the peroxisome proliferator-activated receptor delta (PPARd) signaling pathway - cell viability counter screen (AID 743211); also: nearly all actives have a fitted effect of over 55% in size
Procedure, shortened: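 Luminescent ATP viability assay (CellTiter-Glo, 30 min RT) in UAS-bla HEK293H cells carrying the PPAR delta reporter construct, 3000 cells/well, after a 17 h compound treatment at 37 C.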

[9] = target: Peroxisome proliferator-activated receptor delta (Homo sapiens) (UniProt Q03181); assay: qHTS assay to identify small molecule agonists of the peroxisome proliferator-activated receptor delta (PPARd) signaling pathway (AID 743212; calls by dose curve)
Sequence of Peroxisome proliferator-activated receptor delta (Homo sapiens) (Q03181 whole entry, looked up): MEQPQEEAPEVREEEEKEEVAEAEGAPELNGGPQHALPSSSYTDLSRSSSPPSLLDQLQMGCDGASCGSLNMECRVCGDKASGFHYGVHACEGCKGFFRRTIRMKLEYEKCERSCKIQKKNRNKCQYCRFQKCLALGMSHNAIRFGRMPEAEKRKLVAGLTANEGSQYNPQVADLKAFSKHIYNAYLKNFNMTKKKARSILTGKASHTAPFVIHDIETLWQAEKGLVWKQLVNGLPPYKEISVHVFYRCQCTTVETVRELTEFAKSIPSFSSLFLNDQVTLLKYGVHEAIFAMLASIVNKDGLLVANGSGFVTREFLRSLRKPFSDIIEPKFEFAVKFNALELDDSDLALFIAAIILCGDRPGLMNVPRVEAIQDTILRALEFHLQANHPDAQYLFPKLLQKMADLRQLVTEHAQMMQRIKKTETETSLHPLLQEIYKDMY
Procedure, shortened: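 Tox21 library screened in GeneBLAzer PPARd UAS-bla HEK293H cells. After compound treatment at 37 C, a FRET-based beta-lactamase substrate was applied for 2 h and fluorescence recorded.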

[10] = qHTS assay to identify small molecule antagonists of the peroxisome proliferator-activated receptor delta (PPARd) signaling pathway - cell viability counter screen (AID 743213); also: nearly all actives have a fitted effect of over 50% in size
Procedure, shortened: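 In this counter screen, HEK293H cells carrying a UAS-beta-lactamase reporter are co-treated with test compounds and 300 nM L165041 (final) for 17 h at 37 C; cell viability is quantified by CellTiter-Glo luminescence.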

[11] = target: Peroxisome proliferator-activated receptor delta (Homo sapiens) (UniProt Q03181); assay: qHTS assay to identify small molecule antagonists of the peroxisome proliferator-activated receptor delta (PPARd) signaling pathway (AID 743215; active = well fitted inhibition curve with a large enough effect in the signal ratio in the repeat runs, not every such curve was filed as active; the % refers to the signal ratio;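 also: cells stimulated with agonist L165041 at 300 nM final during compound exposure; series mostly up to about 62 µM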)
Procedure, shortened: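 Agonist L165041 (300 nM final) added with compound to PPARd-bla HEK293H UAS-bla reporter cells; 17 h incubation at 37 C. Read-out: LiveBLAzer FRET substrate, 2 h at room temperature, fluorescence intensity.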

[12] = target: Bile acid receptor (Homo sapiens) (UniProt Q96RI1); assay: qHTS assay to identify small molecule antagonists of the farnesoid-X-receptor (FXR) signaling pathway (AID 743217; active = well fitted inhibition curve with a large enough effect in the signal ratio in the repeat runs, not every such curve was filed as active; the % refers to the signal ratio)
Sequence of Bile acid receptor (Homo sapiens) (Q96RI1 whole entry, looked up): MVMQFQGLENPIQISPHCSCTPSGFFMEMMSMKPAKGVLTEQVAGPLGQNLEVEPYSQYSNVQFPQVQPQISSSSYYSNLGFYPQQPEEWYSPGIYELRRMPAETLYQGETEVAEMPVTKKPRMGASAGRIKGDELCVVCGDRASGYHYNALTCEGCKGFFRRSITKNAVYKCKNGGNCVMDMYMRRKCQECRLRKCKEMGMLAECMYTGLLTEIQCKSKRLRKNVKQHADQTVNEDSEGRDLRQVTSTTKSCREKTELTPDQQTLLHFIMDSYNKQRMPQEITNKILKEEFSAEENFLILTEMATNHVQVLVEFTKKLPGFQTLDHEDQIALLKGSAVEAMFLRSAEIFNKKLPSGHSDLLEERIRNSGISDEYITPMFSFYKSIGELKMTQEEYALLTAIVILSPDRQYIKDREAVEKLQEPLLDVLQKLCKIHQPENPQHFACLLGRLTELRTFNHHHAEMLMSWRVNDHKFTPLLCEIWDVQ
Procedure, shortened: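 Antagonist mode: chenodeoxycholic acid at 50 uM final stimulates a UAS-driven beta-lactamase reporter in HEK 293T FXR-bla cells during 16 h, 37C compound exposure. Read-out is FRET substrate fluorescence after 2 h at room temperature.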

[13] = qHTS assay to identify small molecule agonists of the farnesoid-X-receptor (FXR) signaling pathway - cell viability counter screen (AID 743218); also: nearly all actives have a fitted effect of over 45% in size
Procedure, shortened: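 Viability counter screen in the same wells: CellTiter-Glo luminescence, 30 min room-temperature incubation, measured after the beta-lactamase read. Cells were GeneBLAzer FXR-UAS-bla HEK 293T, compound-treated 16 h at 37C.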

[14] = target: Bile acid receptor (Homo sapiens) (UniProt Q96RI1); assay: qHTS assay to identify small molecule agonists of the farnesoid-X-receptor (FXR) signaling pathway (AID 743220; active = well fitted activation curve with a large enough effect in the signal ratio in the repeat runs, not every such curve was filed as active; the % refers to the signal ratio)
Procedure, shortened: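 FXR-UAS-bla HEK 293T cells carrying a UAS-driven beta-lactamase reporter were plated for 5 h at 37C/5% CO2, then exposed to DMSO-dissolved Tox21 10K compounds for 16 h at 37C. A LiveBLAzer B/G FRET substrate was loaded for 2 h at room temperature before fluorescence reading.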

[15] = qHTS assay to identify small molecule antagonists of the farnesoid-X-receptor (FXR) signaling pathway - cell viability counter screen (AID 743221; active = well fitted cell-killing curve with a large enough effect in the repeat runs, not every such curve was filed as active; also: nearly all actives have a fitted effect of over 50% in size)
Procedure, shortened: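 In GeneBLAzer FXR-UAS-bla HEK 293T cells stimulated with 50 uM chenodeoxycholic acid (final), compounds acted for 16 h at 37 C. Viability was assessed afterwards by CellTiter-Glo luminescence.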

[16] = target: Vitamin D3 receptor (Homo sapiens) (UniProt P11473); assay: qHTS assay to identify small molecule agonists of the vitamin D receptor (VDR) signaling pathway (AID 743222; calls by dose curve)
Sequence of Vitamin D3 receptor (Homo sapiens) (P11473 whole entry, looked up): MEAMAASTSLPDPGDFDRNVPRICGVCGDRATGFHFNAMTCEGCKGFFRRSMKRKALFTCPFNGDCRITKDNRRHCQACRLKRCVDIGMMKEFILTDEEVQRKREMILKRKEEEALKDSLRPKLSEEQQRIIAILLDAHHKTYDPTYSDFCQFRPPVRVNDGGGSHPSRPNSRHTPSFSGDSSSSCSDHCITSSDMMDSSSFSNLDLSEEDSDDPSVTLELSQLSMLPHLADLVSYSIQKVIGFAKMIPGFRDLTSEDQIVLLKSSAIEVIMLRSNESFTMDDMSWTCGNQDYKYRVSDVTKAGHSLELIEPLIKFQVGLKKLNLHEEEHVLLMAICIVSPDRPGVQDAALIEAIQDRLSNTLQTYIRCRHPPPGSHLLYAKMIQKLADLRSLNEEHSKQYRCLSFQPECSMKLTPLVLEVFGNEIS
Procedure, shortened: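 Agonist mode, beta-lactamase reporter: fluorescence from LiveBLAzer B/G FRET substrate (2 h, room temperature) read after 16 h compound treatment at 37 C of VDR-bla cells, which were pre-incubated 4 h after seeding.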

[17] = target: Vitamin D3 receptor (Homo sapiens) (UniProt P11473); assay: qHTS assay to identify small molecule antagonists of the vitamin D receptor (VDR) signaling pathway (AID 743223; active = well fitted inhibition curve with a large enough effect in the signal ratio in the repeat runs, not every such curve was filed as active; the % refers to the signal ratio)
Procedure, shortened: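 Agonist 1alpha,25-dihydroxyvitamin D3 (3 nM in well) was added with each compound to VDR-bla cells preincubated 4 h. Cells stood 16 h at 37C, then FRET substrate 2 h at room temperature; fluorescence intensity recorded.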

[18] = qHTS assay for small molecule agonists of the antioxidant response element (ARE) signaling pathway - cell viability counter screen (AID 743203; calls by dose curve; also: nearly all actives have a fitted effect of over 55% in size)
Procedure, shortened: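 Viability counter screen: CellTiter-Glo luminescence, read after 30 min at room temperature, in ARE-bla HepG2 wells. Compound exposure lasted 16 h at 37C/5% CO2, following a 5 h pre-incubation of the cells after plating.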

[19] = target: Peroxisome proliferator-activated receptor gamma (Homo sapiens) (UniProt P37231); assay: qHTS assay to identify small molecule agonists of the peroxisome proliferator-activated receptor gamma (PPARg) signaling pathway (AID 743094; active = well fitted activation curve with a large enough effect in the signal ratio in the repeat runs, not every such curve was filed as active; the % refers to the signal ratio)
Sequence of Peroxisome proliferator-activated receptor gamma (Homo sapiens) (P37231 whole entry, looked up): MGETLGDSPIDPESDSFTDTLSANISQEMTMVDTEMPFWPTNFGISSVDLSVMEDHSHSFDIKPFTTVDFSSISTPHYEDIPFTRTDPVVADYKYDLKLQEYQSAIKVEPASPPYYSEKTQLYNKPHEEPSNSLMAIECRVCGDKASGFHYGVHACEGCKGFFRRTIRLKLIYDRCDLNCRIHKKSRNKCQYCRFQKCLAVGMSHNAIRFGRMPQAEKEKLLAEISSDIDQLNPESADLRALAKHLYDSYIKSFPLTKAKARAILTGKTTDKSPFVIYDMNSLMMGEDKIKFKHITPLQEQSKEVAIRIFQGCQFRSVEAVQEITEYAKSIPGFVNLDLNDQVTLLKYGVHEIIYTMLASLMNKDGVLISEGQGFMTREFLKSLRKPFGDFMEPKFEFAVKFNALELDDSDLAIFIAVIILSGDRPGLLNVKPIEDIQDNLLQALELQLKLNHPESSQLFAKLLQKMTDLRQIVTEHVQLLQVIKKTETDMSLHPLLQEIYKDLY
Procedure, shortened: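 Agonist activity was taken from a beta-lactamase reporter (FRET substrate, 1 h at room temperature) in HEK293H cells carrying a PPARg UAS-bla construct. Compounds in DMSO were incubated 17 h at 37C after a 5 h cell pre-incubation.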

[20] = target: Peroxisome proliferator-activated receptor gamma (Homo sapiens) (UniProt P37231); assay: qHTS assay to identify small molecule antagonists of the peroxisome proliferator-activated receptor gamma (PPARg) signaling pathway (AID 743191; calls by dose curve; also: series mostly up to about 63 µM; nearly all actives have a fitted effect of over 30% in size)
Procedure, shortened: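 GeneBLAzer PPARg UAS-bla HEK293H cells, 5 h post-plating, exposed to compounds 17 h at 37C. LiveBLAzer B/G FRET substrate added for 1 h at room temperature; beta-lactamase reporter read by fluorescence intensity.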

Measured: Potency

CN1CC(=O)NC1=N
inactive: [1] | [2] | [3] | [4] | [5] | [6] | [7] | [8] | [9] | [10] | [11] | [12] | [13] | [14] | [15] | [16] | [17]

CC/C=C\CC/C=C/CO
inactive: [1] | [2] | [3] | [4] | [18] | [6] | [8] | [9] | [10] | [13] | [15]

CC1(C)CO[C@@H](CC(=O)O)CN1
inactive: [1] | [2] | [3] | [4] | [5] | [18] | [6] | [8] | [9] | [11] | [15] | [16] | [17]

CCOC(=O)Nc1ccc(NCc2ccc(F)cc2)nc1N
inactive: [1] | [3] | [19] | [20] | [4] | [5] | [18] | [6] | [8] | [10] | [11] | [13] | [15] | [16]

O=C(CCCN1CCC(O)(c2cccc(C(F)(F)F)c2)CC1)c1ccc(F)cc1
inactive: [1] | [2] | [20] | [4] | [18] | [6] | [7] | [9] | [11] | [12] | [13] | [14] | [15] | [16] | [17]

c1cnc(N2CCN(Cc3ccc4c(c3)OCO4)CC2)nc1
inactive: [1] | [3] | [19] | [20] | [4] | [5] | [18] | [8] | [9] | [10] | [11] | [15] | [16] | [17]

NC(CSCC(=O)O)C(=O)O (stereo not given)
inactive: [1] | [2] | [3] | [4] | [5] | [6] | [7] | [8] | [9] | [10] | [11] | [12] | [14] | [15] | [16] | [17]

Cc1c(O)cccc1O
inactive: [1] | [3] | [19] | [20] | [4] | [5] | [18] | [6] | [7] | [8] | [9] | [10] | [12] | [13] | [14] | [15] | [16] | [17]

N[C@H]1CN(c2c(F)cc3c(=O)c(C(=O)O)cn(C4C[C@H]4F)c3c2Cl)CC12CC2 (stereo not given in full)
inactive: [1] | [2] | [3] | [4] | [18] | [6] | [7] | [8] | [10] | [13] | [15] | [16]
